Here are results for 25 compounds from PubChem BioAssay (EPA / NIEHS).

The term AC50 denotes the concentration giving half of the maximal activity seen.

The structures appear in SMILES notation. Results filed as inconclusive are left out. Activity calls are given as the source filed them. Rule for the calls: active = hit-call score of the fitted dose curve at least 0.9, where 1 is the maximum; inconclusive = response in the unintended direction; inactive = score below 0.9.

This assay in a line: CCTE_Deisenroth_AIME_384WELL_CTox_Active: Cytotoxicity Assessment (CTOX) in CCTE's 384-well Estrogen Receptor Transactivation Assay with AIME metabolic competence (metabolism positive), Deisenroth Lab (AID 2284037).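 Note: chemicals first conditioned 2 h by alginate-bound induced rat liver S9 before cells; activity means signal loss indicating cell death.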 Here is the method: CCTE_Deisenroth_AIME_384WELL (AIME metabolism assay) is a cell-based, single-readout assay that uses VM7Luc4E2, a human mammary gland/breast cell line, with measurements taken at 24 hour after chemical dosing in a 384-well plate.CCTE_Deisenroth_AIME_384WELL_CTox_Active is one of four assay components measured or calculated from the CCTE_Deisenroth_AIME_384WELL assay. It is designed to make measurements of a protease substrate, a type of viability indicator, as detected with substrate cleavage to a fluorescent probe in living cells.CCTE_Deisenroth_AIME_384WELL_CTox_Active is a component of the CCTE_Deisenroth_AIME_384WELL assay that measures the effect of retroftting the VM7Luc ERTA assay with the Alginate Immobolization of Metabolic Enzymes (AIME) metabolism method. AIME is optimized to impart phase I hepatic metabolism using phenobarbital/beta-naphthoflavone induced hepatic S9 from male Sprague Dawley rats. Parent chemicals are incubated for 2 hours in the AIME assay prior to transfer to the VM7Luc ERTA assay plate. […] This endpoint evaluates cytotoxicity in metabolism positive mode. Using a type of flourescent probe in VM7Luc cells, loss-of-signal activity can be used to understand loss of viability. This assay endpoint, CCTE_Deisenroth_AIME_384WELL_CTox_Active, was analyzed with bidirectional fitting in the ERTA assay.
The AIME procedure consists of a preparative "pre-stamping" step using a barium chloride/poly-L-lysine (PLL) solution followed by "stamping" the lid in alginate-hepatic S9 (metabolism positive) or alginate-water (metabolism negative) to form microspheres. Once stamping is completed, the AIME lids are placed in duplicate microplates (metabolism positive or negative) containing chemical solutions and incubated for two hours to facilitate metabolic reactions. The conditioned medium, containing parent chemical or metabolites, is then transferred to the cell-based VM7Luc Estrogen Receptor Transactivation Assay (ERTA) for 24 hours. A typical experimental design tests a 10-point concentration series (0.002 - 200 uM) for 8 compounds (96-well format) (Deisenroth 2020) or 32 compounds (384-well format) (Hopperstad 2022) in single technical replicate. AIME assay controls include trans-stilbene (bioactivated control) and ethylparaben (bioinactivated control). ERTA assay plate controls include 17-beta estradiol (positive control) and DMSO (solvent control). Experiments typically comprise a minimum of four experimental replicates (n=4).
In the case of `CCCCC(CC)COC(C)=O` (stereo not given), the compound was classed as inactive. Still for that read-out and setting: the same measure for `CCCCCCC(C)(C)S`: “inactive”. In the case of `CCNCCO`, the compound was classed as inactive. For the compound `O=C1NC2NC(=O)NC2N1` (stereo not given), the outcome was inactive.

Regarding `Nc1ccc2cc(S(=O)(=O)O)cc(O)c2c1N=Nc1ccccc1C(F)(F)F`, the AC50 is 46.4 µM (active).

With `CCCCCCCCSCCO`, the outcome was inactive. `CS(C)=O`: the compound was called inactive. For `O=[N+]([O-])c1ccc(O)cc1C(F)(F)F`, the half-maximal activity concentration (AC50) was 62.2 µM (active). On to `Oc1ccc2cc(SSc3ccc4cc(O)ccc4c3)ccc2c1`, for which the compound was classed as inactive. As to `CCCCC(CC)COC(=O)c1ccc(O)cc1` (stereo not given), the result was inactive.

Consider `CC(C)CCCCCCc1ccc(OCCOCCO)cc1`, for which the result was inactive. Still for that read-out and setting: with `CCCCCCCCC=CCCCCCCCC1=NCCN1CCO` the entry was “inactive”; with `C=CC(C)(O)CCC=C(C)C` (stereo not given), “inactive”. As to `Nc1ccc(N)c2c1C(=O)c1ccccc1C2=O`, the AC50 is 52 µM (active).

Consider `CCCCCCCCCCCCCCN(CCO)CCO`, for which the compound was classed as inactive. On to `CCC(=O)O[C@@H]1C[C@H]2CC[C@]1(C)C2(C)C`, for which the call was inactive. For the compound `CCCCCCCCCCCC(=O)OCC(O)CO` (stereo not given), the AC50 was 0.0666 µM (active).

Regarding `O=P(O)(O)O`, the result was inactive. On to `COc1ccccc1N=Nc1c(S(=O)(=O)O)cc2cc(S(=O)(=O)O)cc(NC(C)=O)c2c1O`, for which the compound was classed as inactive. As for `Clc1ccc(C(c2ccccc2Cl)C(Cl)Cl)cc1` (stereo not given), the AC50 was 100 µM (active). `CC(C)CC(C)CC(O)CC(C)C` (stereo not given): the call was inactive. `COCCOCCOCCO`: the compound was called inactive. In the case of `O=C1OC(=O)c2c(Cl)c(Cl)c(Cl)c(Cl)c21`, the result was inactive. Take `OCc1cccc(Oc2ccccc2)c1`: the compound was classed as inactive. The same measure, in the same setting: the same measure for `O=C(CC(=O)c1ccccc1)c1ccccc1`: “inactive”.
